Screening data from PubChem.
uPA generation: inhibitors of cell surface uPA generation. cell surface uPA generation assay, qHTS. Potency, µM (series often up to 38.3 µM), without a hit: at the highest dose activity change, negative = inhibition, most hits filed as inhibitors. 330,000 tested, 0.31% active; active = well fitted inhibition curve with a large enough effect; inconclusive = small, poorly fitted or top-dose-only effect; inactive = no such curve, though single readings can be large or run the other way; tested in mouse RAW 264.7 cells; also: potency is read from the fitted curve at half-maximal effect; % is scaled to controls: 0 for no effect and ±100 for the full control effect; nearly all actives have a fitted effect of over 55% in size
TCR activator: activates T cell receptor signaling; primary human leukocytes, anti-CD3, IL-2 HTRF, 48 h; Potency, µM (highest dose often 9.22 µM), for the others: at the highest dose activation of IL-2 secretion, most hits filed as activators; 330,000 tested, under 10 active; AID 504894; also: % of control where 0% means no effect
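Primary human leukocytes incubated 48 hr with anti-CD3 beads plus compound, without co-stimulation. Secreted IL-2 measured by HTRF (europium cryptate/d2 anti-IL-2 pair, 320 nm excitation, 665 nm emission).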
ClpP mod: qHTS Assay for Activators of ClpP; Potency, µM (highest dose often 57.5 µM), for the others: at the highest dose activity change, negative = active; 340,000 tested, 1.9% active; purified B. subtilis ClpP, FRET peptide cleavage, 20 min; ATP-dependent Clp protease proteolytic subunit (Bacillus subtilis (strain 168)), P80244; active = well fitted falling curve with a large enough effect; inconclusive = small, poorly fitted or top-dose-only effect; inactive = no such curve, though single readings can be large or run the other way; also: potency is read from the fitted curve at half-maximal effect; the source files actives as falling curves though it sought activators and does not explain the sign; nearly all actives have a fitted effect of over 65% in size
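ClpP 10 microg/mL final, pH 8 Tris/KCl buffer with BSA, glycerol, Tween-20; compound pinned in; FRET-FV substrate; RT 20 min; Ex320/Em430; ΔFRET vs ADEP 5.8 microM, DMSO, no enzyme.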
Sfp inh: blocks B. subtilis Sfp PPTase activity; Q9F4F7; Biochemical Sfp PPTase activity, qHTS; Potency, µM, for inactives: largest response in the series, negative = inhibition, usual class: inhibitors; 310,000 tested, 3.5% active; AID 1490;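 also: the enzyme is Sfp with the accession as filed and its product quenches rhodamine fluorescence; potency is read from the fitted curve at half-maximal effect; 0% = enzyme reaction without inhibitor and -100% = no enzyme wells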
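After 15 min at room temperature with compound, 15 nM Sfp received 5 uM rhodamine-CoA plus 12.5 uM BHQ-2-ybbR (50 mM Hepes pH 7.6, 10 mM MgCl2). Rate came from the fluorescence difference over 30 min, ex 525/em 598 nm.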
An asterisk follows results filed as active; ? = inconclusive; · = no result shown; ! = a repeat was not active; [ ] = dose if it differs, or a comment. Hits are enriched below; roughly 4.2% of the tested compounds scored in any of these assays. Unless noted, calls follow the shape of the dose curve; as a rule, active = well fitted curve in the direction sought with a large enough effect; inconclusive = small, poorly fitted or top-dose-only effect, or another doubt; inactive = no such curve, though single readings can be large; an effect the other way counts as inactive or inconclusive.

SMILES | uPA generation | TCR activator | ClpP mod | Sfp inh
O=C1NC(=O)/C(=C\c2ccc(Br)o2)S1 | 6.2% | -4.6% | -5.2% | ?
CCOc1ccc(S(=O)(=O)NCCN2CCOCC2)c2ccccc12 | 8.8% | 11.3% | -9.6% | 79.4µM*
COCCn1c(=O)cnc2cnc(N3CCN(C)CC3)nc21 | · | · | · | -6.4%
NC(=S)N/N=C/c1ncc(C(F)(F)F)cc1Cl | 0.5% | 0.6% | · | 25.1µM*
Cc1ccc(NC(=O)CC2Nc3cccc4cccc(c34)NC2=O)cc1 (configuration not stated) | · | · | 1.6% | ·
CCOC(=O)c1c(CSC(=N)N)n(-c2ccc(C)cc2)c2cc(Br)c(OC(C)=O)cc12 | ? | -15.9% | -3.4% | 44.7µM*
Cc1nc2oc3c(NCC4CCCO4)ncnc3c2c2c1COC(C)(C)C2 (configuration not stated) | -3.4% | 4.1% | -2.7% | 9.8%
c1ccc(CSc2ncnc3c2cnn3Cc2ccccc2)cc1 | 4.5% | 2.0% | -16.1% | -7.8%
COc1cc2c(=O)n(Cc3ccccc3)c(=O)n(CC(=O)NCc3ccco3)c2cc1OC | -4.8% | -11.5% | 15.8µM* | -15.8%
CCOc1ccc(N(CC(=O)Nc2ccccc2Cl)S(C)(=O)=O)cc1 | 10µM* | · | 1.7% | 21.3%
COc1ccc(-c2nnc(SCC(=O)c3ccc([N+](=O)[O-])cc3)o2)cc1OC | · | · | 0.8% | ·
O=C1C(=O)N(CCN2CCOCC2)C(c2ccccn2)/C1=C(/O)c1ccc(F)cc1 (configuration not stated) | 3.5% | 2.4% | -1.1% | 56.2µM*
COCCn1c(N)c(C(=O)NCc2cccs2)c2nc3ccccc3nc21 | 4.2% | -4.4% | 31.6µM* | -14.6%
C/C(CC(=O)NCc1ccccc1)=N\NC(N)=S | -1.9% | 4.1% | · | 44.7µM*
O=C(COc1ccc(S(=O)(=O)N2CCCCC2)cc1)N1CCCCCC1 | 5.6% | 2.6% | 31.6µM* | 3.6%
NC(=O)CC(NC(=O)c1ccc(Br)cc1)c1ccc(NCc2ccc(F)c(F)c2)c([N+](=O)[O-])c1 (configuration not stated) | 6.4% | 0.9% | -2.1% | 50.1µM*
Nc1ncnc2c1C1(CCCCC1)Cc1ccccc1-2 | -2.6% | -16.1%[46.1 µM] | 15.8µM* | 13.7%
CCOC(=O)c1sc(NC(=O)c2ccccc2)cc1C | -13.1% | 2.0% | 14.3% | -2.7%
O=[N+]([O-])c1ncccc1OCc1ccc(Cl)c(Cl)c1 | -5.5% | -1.4% | · | -12.6%
O=C(Nc1ccc(S(=O)(=O)NCc2ccccc2)cc1)C1CCCCC1 | 2.3% | -0.3% | 25.1µM* | 16.5%
CCn1c(SCC(=O)NCc2ccccc2)nc2c(c1=O)SC(C)C2 (configuration not stated) | 5.9% | 0.4% | 1.3% | 18.2%
CCc1cccc(NC(=O)CCn2nc(C)cc2C)c1 | · | · | -1.1% | ·
CCOC(=O)C1=C(C)N=c2s/c(=C\c3ccc(OCC(=O)O)cc3)c(=O)n2C1c1ccc(Cl)cc1 (configuration not stated) | -7.3% | -3.1% | · | -3.0%
CC(C)CN1C(=O)/C(=C/c2cccs2)NC1=S | 5.0% | 7.1%[46.1 µM] | 0.1% | 10.7%
COC(=O)c1ccc(NC(=O)c2nc(SCc3ccccc3F)ncc2Cl)cc1 | · | · | -9.7% | ·
SMILES | uPA generation | TCR activator | ClpP mod | Sfp inh
Fc1ccccc1N1CC(c2ccccc2)C(c2cccs2)=N1 (configuration not stated) | 2.1% | · | 15.8µM* | 6.6%
CCNc1nc(C)cc(COC)c1C#N | -6.4% | -2.1% | 66.6% | 13.2%
COc1ccc(/C(N)=N/OC(=O)Cc2cccs2)cc1OC | 1.5% | -1.7%[46.1 µM] | 0.8% | 79.4µM*
O=C1CSC(c2ccccc2[N+](=O)[O-])N1c1ccc(O)cc1 (configuration not stated) | 7.7% | -3.1% | -5.5% | 50.1µM*
CCN1/C(=C2\C(=O)N(C)C(=S)N2C)C=Cc2ccccc21 | -1.4% | 1.5%[46.1 µM] | · | -5.5%
Cc1nc(NC(=O)c2ccccc2)sc1-c1csc(NCc2ccco2)n1 | -24.2% | 1.9% | -4.5% | 17.8µM*
N#Cc1c(N)n(CCOC(=O)c2cccc([N+](=O)[O-])c2)c2nc3ccccc3nc12 | 2.1% | 3.8% | 25.8% | -8.3%
Cc1ccc(C)c(OCC(=O)Nc2c(C)n(C)n(-c3ccccc3)c2=O)c1 | 8.0% | · | -2.0% | ·
COCCCNC(=S)N1CCCN(c2nc3cc(C)c(C)cc3cc2C#N)CC1 | -8.8% | -0.3% | ? | 28.2µM*
COCCn1c(-c2ccc(Cl)cc2Cl)nc2c(c(=O)c3ccccc3n2C)c1=O | 4.8% | -2.7%[46.1 µM] | 14.1µM* | 20.0%
CC1(C#CC[N+]2(C)CCCCC2)CCC2C(O1)c1ccccc1OC2(C)C (configuration not stated) | 3.5% | -1.5% | 1.8% | 56.2µM*
COc1ccc2nc(NC(=O)c3ccccc3C(=O)O)sc2c1 | -15.4% | 9.3% | 0.7% | 8.1%
CCCN1C(=O)C(=O)c2cc(C)ccc21 | 3.16µM* | 7.1% | -4.7% | ·
C[C@@H]1[C@H](c2ccccc2)OCCS(=O)(=O)N1Cc1ccc(F)cc1 | · | · | 0.4% | ·
c1ccc(OCc2nc3c4c(ncn3n2)-c2ccccc2CC42CCCC2)cc1 | 2.0% | 9.4%[46.1 µM] | 12.6µM* | 2.1%
Cc1ccccc1S(=O)(=O)N1CCN(c2nc(-c3cccs3)nc3ccccc23)CC1 | · | · | -9.8% | ·
CC(C)/C=C/C(=O)N1CCCC(N2CCN(c3ccccc3F)CC2)C1 (configuration not stated) | 0.7% | 13.4% | 0.2% | 0.8%
CCC(/C=C1\Sc2ccc(OC)cc2N1CC)=C\c1sc2ccc(OC)cc2[n+]1CCCS(=O)(=O)[O-] | -14.6% | -21.3% | -1.7% | 50.1µM*
S=C(c1ccc(-c2cc(Cl)ccc2Cl)o1)N1CCOCC1 | -2.2% | · | -3.1% | 25.1µM*
[N-]=C=C1C(=O)NC(=O)C([n+]2ccc(-c3ccncc3)cc2)C1c1ccccc1C(F)(F)F (configuration not stated) | 1.4% | -5.0% | · | 50.1µM*
COc1ccccc1NC(=O)c1cc2c(n(-c3ccc(C)cc3)c1=O)CC(C)(C)CC2=O | · | · | 36.4% | ·
CC(C)Oc1cccc(C(=O)NC(=S)Nc2ccc(N3CCN(C)CC3)cc2)c1 | ? | -5.2% | 3.0% | 70.8µM*
Cc1nc(-c2ccc(S(=O)(=O)N(Cc3ccccc3)C(C)C)cc2)co1 | · | · | -1.0% | ·
COc1ccc(CNC(=O)Cn2ccc3cc(S(=O)(=O)N4CCCCCC4)ccc32)cc1OC | · | · | -21.5% | ·
COc1ccc(NC(=O)C2(c3ccc(NC(=O)c4ccc(OC)cc4)cc3)CCCC2)cc1 | 5.6% | -0.5%[46.1 µM] | 28.2µM* | 15.0%
SMILES | uPA generation | TCR activator | ClpP mod | Sfp inh
Cc1ccc(C(=O)NNc2c3ccccc3nc3ccccc23)cc1 | 1.7% | 9.9% | · | 25.1µM*
Cc1c(N/C=C(\Cl)C(=O)C(F)(F)F)c(=O)n(-c2ccccc2)n1C | -2.5% | -5.8% | · | 22.4µM*
O=C(COC(=O)c1cc2ccccc2oc1=O)c1cccc([N+](=O)[O-])c1 | -1.2% | 3.6%[46.1 µM] | 31.6µM* | 3.6%
COCC(C)NC(=O)COCc1cc(-c2ccc3c(c2)OCO3)on1 (configuration not stated) | 1.8% | -6.0% | -15.0% | 10.5%
CN(C)CCCNc1cc(C(C)(C)C)nc2c(-c3ccc(Cl)cc3)cnn12 | 15.3% | 0.0% | · | 31.6µM*
CC(=O)c1cccc(NCC(=O)c2ccc(C)c([N+](=O)[O-])c2)c1 | 1.1% | 0.1% | · | 17.8µM*
CC(=O)N1CCN(c2nc(CC(C)C)c3c(c2C#N)CCC3)CC1 | -3.4% | -0.2% | -2.2% | -4.2%
